Records with an inconclusive call do not appear. A number with no mark means an inactive call. The source made the active and inactive calls. Calls come from the whole dose curve; as a rule, active = well fitted inhibition curve with a large enough effect; inconclusive = small, poorly fitted or top-dose-only effect; inactive = flat fitted curve, though single readings scatter.

Assay [1] in a line: qHTS profiling for inhibitors of Plasmodium falciparum proliferation (AID 504749).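 For activity, negative = inhibition: 0% = DMSO vehicle and full inhibition = artemisinin control.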 Note: nearly all actives have a fitted effect of over 60% in size. The note with it: P. falciparum in erythrocytes, SYBR Green DNA, 72 h. The essentials: (§1)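 P. falciparum-infected erythrocytes (0.3% parasitemia, 2.5% hematocrit) incubated with compound 72 h at 37 C, 5% CO2. Parasite DNA detected by SYBR Green after lysis, overnight at room temperature; normalised to 0.29 uM artemisinin and DMSO.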

A further assay has as its system 3D7. Described as above. The note with it: P. falciparum in erythrocytes, SYBR Green DNA, 72 h; series mostly up to 28.7 µM. The essentials: as §1
The next assay has as its system 7G8. The assay is described as above. The note with it: P. falciparum in erythrocytes, SYBR Green DNA, 72 h; series mostly up to 28.7 µM. A digest of the protocol: as §1
In the next assay the test system is AA1029. Described as above. The note with it: P. falciparum in erythrocytes, SYBR Green DNA, 72 h; series mostly up to 28.7 µM. The essentials: as §1
A further assay relates to AS120. The assay is described as above. The note with it: P. falciparum in erythrocytes, SYBR Green DNA, 72 h; series mostly up to 28.7 µM. The essentials:
as §1

The test system of the next assay is ATS189. Described as above. The settings on record: P. falciparum in erythrocytes, SYBR Green DNA, 72 h; series mostly up to 28.7 µM. The essentials: as §1
The subject of a further assay is ATS95. The description is as above. The note with it: P. falciparum in erythrocytes, SYBR Green DNA, 72 h; series mostly up to 28.7 µM. A digest of the protocol: as §1
In a further assay the test system is C2A. The assay is described as above. The note with it: P. falciparum in erythrocytes, SYBR Green DNA, 72 h; series mostly up to 28.7 µM. The essentials:
as §1

The next assay deals with CP185. The description is as above. The note with it: P. falciparum in erythrocytes, SYBR Green DNA, 72 h; series mostly up to 28.7 µM. The essentials: as §1
The next assay has as its system CP191. The assay is described as above. The settings on record: P. falciparum in erythrocytes, SYBR Green DNA, 72 h; series mostly up to 28.7 µM. A digest of the protocol:
as §1

Where [2] appears, read: at 28.7 µM (top of the series), parasite line A.
[3] abbreviates: at 28.7 µM (top of the series), parasite line B.
The mark [4] stands for this setting: at 12.8 µM (top of the series), parasite line A.
Potency is the fitted concentration of half-maximal effect.

In the case of `Clc1ccc(Cl)cc1`, the activity, negative = inhibition in assay [1] (setting [2]) is 7.27%. Also, the Potency result in the assay on 3D7, with 7G8, in the assay on AA1029, in the assay on AS120, in the assay with ATS189 and in the assay on ATS95 was “inactive” each time. Moreover, the Potency result in the assay on C2A, in the assay on CP185 and with CP191 was “inactive” each time.

For `CC12NC(Cc3ccccc31)c1ccccc12` (configuration not stated), the activity, negative = inhibition in [1] (setting [2]) is -7.25%; in assay [1] (setting [3]), 6.66%. The Potency result in the assay on 3D7 and in the assay on C2A was “inactive” each time. The Potency with AA1029 was 11.2 µM (active).

Turning to `CCOP(=O)(OCC)O/C(=C/Cl)c1ccc(Cl)cc1Cl`, the activity, negative = inhibition in [1] (setting [2]) was -27.9%; in assay [1] (setting [3]), -21.8%. For the same compound, the Potency result in the assay on 3D7, in the assay with AA1029, in the assay on ATS189, in the assay with ATS95, in the assay with C2A and in the assay with CP191 was “inactive” in each case.

As to `C[C@H]1CCC[C@H](O)CCCCCc2cc(O)cc(O)c2C(=O)O1`, in [1] (setting [3]), the activity, negative = inhibition is -17.3%. Besides, the Potency result in the assay with 3D7, with ATS189, in the assay on ATS95, in the assay with C2A and in the assay on CP185 was “inactive” throughout. For the same compound, the Potency with 7G8 was 12.6 µM (active).

With `c1ccc2sc(SNC3CCCCC3)nc2c1`, the figures for the activity, negative = inhibition in assay [1] (setting [2]) and in assay [1] (setting [3]) were 7.11% and 2.42%, respectively. The Potency result with 3D7, with AA1029, with AS120, in the assay with ATS189, in the assay with ATS95 and in the assay on C2A was “inactive” in each case. Also, the Potency result in the assay with CP185 and in the assay on CP191 was “inactive” in each case.

With `CCC(=O)O[C@@](Cc1ccccc1)(c1ccccc1)[C@@H](C)CN(C)C`, the activity, negative = inhibition was -5.92% in assay [1] (setting [4]) and -0.756% in assay [1] (at 12.8 µM (top of the series), parasite line B). In addition, the Potency entry with 3D7, in the assay on AA1029, in the assay on AS120, in the assay with ATS189, in the assay on ATS95 and in the assay with C2A was “inactive” each time. In addition, the Potency result in the assay on CP185 and with CP191 was “inactive” throughout.

With `c1cc2c(c(NC3=NCCN3)c1)CCCC2`, the activity, negative = inhibition in [1] (setting [2]) is -15.6%; in assay [1] (setting [3]), -7.85%. In addition, the Potency result in the assay on 3D7, with AA1029, in the assay with AS120, in the assay with ATS189, in the assay with ATS95 and with C2A was “inactive” in each case. Besides, the Potency result in the assay on CP185 and in the assay with CP191 was “inactive” each time.

For the compound `[Cl-].[Cl-].[Hg+2]`, the Potency in assay [1] (parasite line A) was 7.94 µM (active); in assay [1] (parasite line B), 8.91 µM (active); with 3D7, 12.6 µM (active); with 7G8 it was 11.2 µM (active). In the assay with CP191, the Potency result was “inactive”.

Turning to `CNC1(c2ccccc2Cl)CCCCC1=O` (configuration not stated), the activity, negative = inhibition in assay [1] (setting [2]) is 12.4%. The Potency entry in the assay on 3D7, in the assay on 7G8, in the assay on AA1029, in the assay on AS120, with ATS189 and with C2A was “inactive” each time. In the assay with CP185, the Potency entry is “inactive”.

For `F/C(COc1ccc2c(c1)[nH]c1ccccc12)=C1/CN2CCC1CC2`, the Potency in assay [1] (parasite line B) is 10 µM (active); in the assay with 7G8, 5.01 µM (active); in the assay on AA1029 it was 10 µM (active); with AS120, 4.47 µM (active); with ATS95, 11.2 µM (active); in the assay on CP191 it was 11.2 µM (active).

Regarding `c1ccc(C2(N3CCCC3)CCCCC2)cc1`, the Potency in [1] (parasite line A) is 12.6 µM (active); with 3D7 it was 12.6 µM (active); in the assay with 7G8, 11.2 µM (active); with AA1029, 11.2 µM (active); with AS120, 11.2 µM (active); with CP185, 12.6 µM (active). The Potency in the assay with CP191 is 11.2 µM (active). The Potency entry in the assay with ATS189 and with C2A was “inactive” throughout.

`CN1CCCC(=C(c2cccs2)c2cccs2)C1`: the activity, negative = inhibition in [1] (setting [3]) was -19.2%. Besides, the Potency entry with 3D7, in the assay with C2A and in the assay with CP191 was “inactive” in each case.

Turning to `O=C1CN(O)C(c2ccccc2)=c2cc(Cl)ccc2=N1`, the activity, negative = inhibition in assay [1] (setting [2]) was 7.13%; in [1] (setting [3]) it was 1.2%. In addition, the Potency entry with 3D7, in the assay with AA1029, in the assay with AS120, with ATS189, in the assay on ATS95 and with C2A was “inactive” each time. Besides, the Potency entry in the assay with CP185 and with CP191 was “inactive” in each case.

Consider `CCCCCCCCOC(=O)c1ccccc1C(=O)OCCCCCCCC`, for which the results for the activity, negative = inhibition in [1] (setting [2]) and in assay [1] (setting [3]) were 10.9% and -23.5%, respectively. Besides, the Potency entry in the assay with 3D7, with AA1029, in the assay on AS120, in the assay on ATS189, in the assay on ATS95 and in the assay with C2A was “inactive” in each case. In addition, the Potency entry with CP185 and in the assay with CP191 was “inactive” in each case.

Regarding `CCCC(C)(COC(N)=O)COC(=O)NC1CC1` (configuration not stated), the activity, negative = inhibition in assay [1] (setting [2]) was 8.1%; in [1] (setting [3]) it was 1.21%. The Potency result in the assay on 3D7, in the assay with AA1029, with AS120, in the assay with ATS189, in the assay on ATS95 and with C2A was “inactive” each time. For the same compound, the Potency entry in the assay on CP185 and with CP191 was “inactive” each time.

In the case of `CCCCCCCCCC(=O)O[C@H]1CC[C@H]2[C@@H]3CCC4=CC(=O)CC[C@]4(C)[C@H]3CC[C@]12C`, the figures for the activity, negative = inhibition in assay [1] (setting [2]) and in assay [1] (setting [3]) were 8.28% and -5.1%, respectively. Also, the Potency entry in the assay with 7G8, in the assay with AA1029, with AS120, in the assay with ATS189, with ATS95 and in the assay on C2A was “inactive” in each case. The Potency entry in the assay on CP185 and with CP191 was “inactive” in each case.

Take `CCCC(=O)OC(C(Cl)(Cl)Cl)P(=O)(OC)OC` (configuration not stated): the activity, negative = inhibition in [1] (setting [2]) is -16.7%; in assay [1] (setting [3]) it was -35.8%. Moreover, the Potency result in the assay on AA1029, with AS120, with ATS189, in the assay with C2A, with CP185 and in the assay with CP191 was “inactive” each time.

As for `CN1[C@@H]2CC[C@H]1CC(OC1c3ccccc3CCc3ccccc31)C2` (some centres not stated), the Potency in assay [1] (parasite line A) is 3.98 µM (active); in the assay on 7G8 it was 3.98 µM (active); in the assay on AA1029, 3.55 µM (active); in the assay with AS120, 3.55 µM (active); with CP191 it was 2.51 µM (active). Further, the Potency entry in the assay with 3D7 is “inactive”.

Regarding `CCNC(C)Cc1cccc(C(F)(F)F)c1` (configuration not stated), in assay [1] (setting [2]), the activity, negative = inhibition is 6.39%. Besides, the Potency result in the assay with 3D7, in the assay with 7G8, with AA1029, in the assay with AS120, in the assay with ATS189 and with ATS95 was “inactive” in each case. Also, the Potency result with C2A, in the assay with CP185 and in the assay on CP191 was “inactive” each time.

For `O=c1c2ccccc2[se]n1-c1ccccc1`, in the assay with 7G8, the Potency is 8.91 µM (active). Besides, the Potency entry in the assay with AA1029, with ATS95 and in the assay with C2A was “inactive” in each case.

As to `O=C1C2CC=CCC2C(=O)N1SC(Cl)(Cl)Cl` (configuration not stated), the values for the activity, negative = inhibition in [1] (setting [2]) and in assay [1] (setting [3]) were -6.95% and 5.29%, respectively. Moreover, the Potency result with 3D7, in the assay on AA1029, in the assay on AS120, with ATS189, with ATS95 and in the assay with C2A was “inactive” each time. In addition, the Potency entry in the assay on CP185 and with CP191 was “inactive” in each case.

Regarding `O=C(NC(=O)c1c(F)cccc1F)Nc1ccc(Cl)c(Oc2ncc(C(F)(F)F)cc2Cl)c1`, the results for the activity, negative = inhibition in [1] (setting [2]) and in [1] (setting [3]) were 9.79% and -1.85%, respectively. The Potency result in the assay on 3D7, with AA1029, in the assay on AS120, with ATS189, with ATS95 and in the assay on C2A was “inactive” in each case. In addition, the Potency entry with CP185 and in the assay with CP191 was “inactive” each time.

On to `CC1CCC(C(C)C)C(OC(=O)c2ccccc2N)C1` (configuration not stated), for which the results for the activity, negative = inhibition in assay [1] (setting [2]) and in [1] (setting [3]) were -17.5% and -19.4%, respectively. Further, the Potency result with 3D7, in the assay on AA1029, with AS120, in the assay with C2A, with CP185 and in the assay on CP191 was “inactive” each time.

In the case of `c1ccc2cc(CC3=NCCN3)ccc2c1`, the activity, negative = inhibition in assay [1] (setting [2]) was 3.45%; in assay [1] (setting [3]), -0.535%. Besides, the Potency entry in the assay with 3D7, in the assay with AA1029, in the assay on AS120, in the assay on ATS189, in the assay with ATS95 and with C2A was “inactive” in each case. For the same compound, the Potency entry with CP185 and with CP191 was “inactive” each time.

As for `C[C@@H](Cc1ccccc1)NCCC(c1ccccc1)c1ccccc1`, the activity, negative = inhibition in assay [1] (setting [4]) is -17.6%. The Potency with 7G8 is 4.47 µM (active). The Potency result in the assay with ATS189 and in the assay with C2A was “inactive” throughout.
